# Test results from PubChem BioAssay (Tox21).
# Records with an inconclusive call do not appear. Entries that show only a call come without a potency. Active and inactive are the calls of the source. Calls follow the shape of the full dose curve.
# Assay: p53 small molecule agonists, cell-based qHTS assay with rat liver microsomes: qHTS cell viability counter screen (AID 1963580); also: nearly all actives have a fitted effect of over 45% in size
# Conditions: p53RE-bla HCT-116 + rat microsomes, ATP viability, 16 h; series mostly up to 66 µM
# Method in brief: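 HCT-116 p53RE-bla, 4,000 cells/well, 5 h pre-incubation; cpd + rat liver microsomes 0.5 mg/mL + NADPH 0.5 mg/mL (final); 16 h, 37 C; CellTiter-Glo, 30 min RT; luminescence.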
row,Structure (SMILES),Potency
1,Nc1nc(N)c(N)c(N)n1,inactive
2,CCOP(=S)(NC(C)C)Oc1ccccc1C(=O)OC(C)C (stereo not given),inactive
3,COC(=O)C(C)N(C(=O)c1ccco1)c1c(C)cccc1C (stereo not given),inactive
4,CCCCCCCc1ccc(O)cc1,inactive
5,CCOP(=O)(OCC)Oc1nc(Cl)c(Cl)cc1Cl,inactive
6,O=c1ssc(Cl)c1Cl,inactive
7,CCCN(CCC)c1c([N+](=O)[O-])cc(C(F)(F)F)cc1[N+](=O)[O-],inactive
8,CNC(=O)N(C)c1nc2ccccc2s1,inactive
9,c1ccc2c(c1)cc1ccc3cccc4ccc2c1c34,inactive
10,CC(C)(O)c1cnn2c(-c3ccc(F)c(-c4c(F)cccc4C#N)c3)cnc2n1,inactive
11,CCOc1cc(C(C)(C)C)ccc1C1COC(c2c(F)cccc2F)=N1 (stereo not given),inactive
12,CC(C)(C)C(O)/C(=C\c1ccc(Cl)cc1Cl)n1cncn1 (stereo not given),inactive
13,NC1CCC(CC2CCC(N)CC2)CC1 (stereo not given),inactive
14,O=[N+]([O-])c1ccc(Oc2ccc(C(F)(F)F)cc2[N+](=O)[O-])cc1,inactive
15,CCCN(CC1CC1)c1c([N+](=O)[O-])cc(C(F)(F)F)cc1[N+](=O)[O-],inactive
16,OCC(c1ccc(Cl)cc1)c1ccc(Cl)cc1,inactive
17,COC(C)(C)CCC[C@H](C)C/C=C/C(C)=C/C(=O)OC(C)C,inactive
18,CCCSP(=S)(OCC)Oc1ccc(Cl)cc1Cl (stereo not given),inactive
19,O=C(N[C@H](c1ccccc1)[C@@H]1CN2CCC1CC2)c1c(Cl)ccc(C(F)(F)F)c1Cl,inactive
20,O=[N+]([O-])c1cc(C(F)(F)F)cc([N+](=O)[O-])c1Cl,inactive
